Assay results: PubChem BioAssay (Tox21)
Results filed as inconclusive are left out. A number with no mark means an inactive call. The call rests on the fitted dose curve; in most records, active means well fitted cell-killing curve with a large enough effect in the repeat runs; inconclusive means weak or mixed curves; inactive means flat fitted curve, though single readings scatter.

Assay: qHTS RealTime-Glo MT Cell Viability Assay in HepG2 cells - 16 hour (AID 1224885); further: nearly all actives have a fitted effect of over 50% in size
Conditions: RealTime-Glo luminescence; series mostly up to 76.8 µM; activity change, negative = cytotoxic: at the top concentration
Source text: U.S. Tox21 Program National Center for Advancing Translational Sciences [NCATS] NIH Chemical Genomics Center [NCGC] U.S. Environmental Protection Agency [EPA] National Institutes of Environmental Health Sciences [NIEHS] National Toxicology Program [NTP] U.S. Food and Drug Administration [FDA] Tox21 Assay Overview: Measure of cell viability is critical in the cell-base assay. Analysis of cell viability is necessary for the characterization of cell responses to cytotoxic drugs and environmental stress. A RealTime-Glo MT Cell Viability Assay to monitor cell viability in real time of continues cell culture during 40 hours of compound treatment was used to screen Tox21 10K library compounds in HepG2 cells. The RealTime-Glo MT Cell Viability Assay is a nonlytic, homogeneous, bioluminescent method to measure cell viability in real time using a simple, plate-based method. The assay involves adding NanoLuc luciferase and a cell-permeant prosubstrate to cells in culture. Viable cells reduce the proprietary prosubstrate to generate a substrate for NanoLuc luciferase. This substrate diffuses from cells into the surrounding culture medium, where it is rapidly used by the NanoLuc Enzyme to produce a luminescent signal. The signal correlates with the number of viable cells, making the assay well suited for cytotoxicity studies.
Tox21 Assay Protocol Summary: The mixture of HepG2 cell suspension and reagents were dispensed at 600cells/6 ul/well in 1536-well tissue culture treated black solid bottom plates using a Multidrop dispenser. After the assay plates were incubated at a 37 C/5% CO2 incubator for 5 hours, 23 nL of compounds dissolved in DMSO, positive and negative controls was transferred to the assay plate by a pintool work station. The plates were incubated at 37 C for 40 hours. The luminescence intensity were measured at 0h, 8h, 16h, 24h, 32h and 40h time points using ViewLux plate reader during compound treatment.
On the % scale 0 is the no-effect control and ±100 the full control effect.

Going from `CO[C@@H]1[C@H](OC(=O)/C=C/C=C/C=C/C=C/C(=O)O)CC[C@]2(CO2)[C@H]1[C@@]1(C)O[C@@H]1CC=C(C)C` to `CC1=CCCC(C)(C)C12CCC(C)O2` (stereo not given), the “activity change, negative = cytotoxic” value rises from -7.71% to 3.49%.

First: CCO[Si](CCCCl)(OCC)OCC
Second: CCCCC(CC)COC(=O)COc1ccc(Cl)cc1Cl (stereo not given)
The “activity change, negative = cytotoxic” value of the first is higher: 1.01% for the first, -5.72% for the second.

First: C=C(C)C(=O)OCCO
Second: CC(COCCO)OCCO (stereo not given)
The “activity change, negative = cytotoxic” value of the first is lower: -0.266% for the first, 6.29% for the second.

First: CCCCC(CC)CN1C(=O)C2C3C=CC(C3)C2C1=O (stereo not given)
Second: CCCCCC[C@@H](O)C/C=C\CCCCCCCC(=O)OC
The “activity change, negative = cytotoxic” value of the first is lower: -9.21% for the first, -0.855% for the second.

Going from `CCOc1ccc(N=Nc2ccc(/C=C/c3ccc(N=Nc4ccc(OCC)cc4)cc3S(=O)(=O)O)c(S(=O)(=O)O)c2)cc1` to `CCCCc1nc2cccnc2n1Cc1ccc(-c2ccccc2-c2nnn[nH]2)cc1`, the “activity change, negative = cytotoxic” value rises from -25.5% to -2.67%.

Going from `O=C(O)c1ccc(S(=O)(=O)O)cc1C(=O)O` to `Cc1cc(C(=O)O)ccc1[N+](=O)[O-]`, the “activity change, negative = cytotoxic” value rises from -14.7% to 2.88%.

Compared with `C=CC1CC2C=CC1C2` (stereo not given), `CC1=CC[C@H](C(C)C)C=C1` is lower in “activity change, negative = cytotoxic” value: 0.475% for the first, -0.593% for the second.

First: CCCCCCCCCCCCCCOS(=O)(=O)O
Second: O=C(OCCCCCCOC(=O)c1ccccc1)c1ccccc1
The “activity change, negative = cytotoxic” value of the first is lower: 0% for the first, 0.589% for the second.

Compared with `CCOC(=O)Cc1cccc2ccccc12`, `CN(C)c1ccc(CCO)cc1` is higher in “activity change, negative = cytotoxic” value: -0.525% for the first, 1.78% for the second.

First: C/C=C/C=C/CO
Second: O=C(O)c1nc(Cl)c(Cl)c(Cl)c1Cl
The “activity change, negative = cytotoxic” value of the first is lower: -3.05% for the first, 4.45% for the second.

First: CCCn1cnc2c1c(=O)n(CCCCC(C)=O)c(=O)n2C
Second: C[N+](C)(C)CCOC(=O)CCC(=O)OCC[N+](C)(C)C
The “activity change, negative = cytotoxic” value of the first is lower: 0.887% [at 35.3 µM] for the first, 3.45% [at 35.3 µM] for the second.

First: c1ccc(CNCCNCc2ccccc2)cc1
Second: CCCOC(C(=O)OC1CCN(C)CC1)(c1ccccc1)c1ccccc1
The “activity change, negative = cytotoxic” value of the first is higher: -0.595% [at 35.3 µM] for the first, -19.8% [at 35.3 µM] for the second.

Compared with `O=C(O)c1ccc(-n2nc(-c3ccccc3O)nc2-c2ccccc2O)cc1`, `CN(Cc1ccc(C(C)(C)C)cc1)Cc1cccc2ccccc12` is lower in “activity change, negative = cytotoxic” value: 2.79% [at 35.3 µM] for the first, -0.355% [at 35.3 µM] for the second.

Going from `C/C=C(/C(=C/C)c1ccc(OC(C)=O)cc1)c1ccc(OC(C)=O)cc1` to `CCO[C@H](Cc1ccc(OCCc2ccc(OS(C)(=O)=O)cc2)cc1)C(=O)O`, the “activity change, negative = cytotoxic” value rises from 1.92% [at 35.3 µM] to 14.6% [at 35.3 µM].

First: C[N+]1(CC2COC(c3ccccc3)(C3CCCCC3)O2)CCCCC1 (stereo not given)
Second: C[N+]1(C)CCC(OC(=O)C(O)(c2ccccc2)C2CCCC2)C1 (stereo not given)
The “activity change, negative = cytotoxic” value of the first is lower: -2.68% [at 35.3 µM] for the first, 5.08% [at 35.3 µM] for the second.

Compared with `CCCCCCCCCCCCCCCCOS(=O)(=O)O`, `CCCCC/C=C\C/C=C\CCCCCCCC(=O)NC(C)c1ccccc1` (stereo not given) is lower in “activity change, negative = cytotoxic” value: 0.0287% [at 35.3 µM] for the first, -23.2% [at 35.3 µM] for the second.

First: CCOCC(O)COc1ccc(NC(=O)CC[S+](C)C)cc1 (stereo not given)
Second: Cc1ccc(C(C)OC(=O)C2(C)CCC(C(=O)O)C2(C)C)cc1 (stereo not given)
The “activity change, negative = cytotoxic” value of the first is lower: 2.76% [at 35.3 µM] for the first, 4.32% [at 35.3 µM] for the second.

First: C[C@@H](c1ncncc1F)C(O)(Cn1cncn1)c1ccc(F)cc1F (stereo not given in full)
Second: C#Cc1cccc(Nc2ncnc3cc(OCCOC)c(OCCOC)cc23)c1
The “activity change, negative = cytotoxic” value of the first is higher: 4.4% [at 35.3 µM] for the first, -19.5% [at 35.3 µM] for the second.

First: NCC(=O)CCC(=O)O
Second: O=C(O)C1(C(=O)O)CCC1.[NH2-].[NH2-].[Pt+2]
The “activity change, negative = cytotoxic” value of the first is higher: 4.02% [at 35.3 µM] for the first, 3.54% [at 35.3 µM] for the second.

With `CCC(=O)O[C@]1(C(=O)CCl)[C@@H](C)C[C@H]2[C@@H]3CCC4=CC(=O)C=C[C@]4(C)[C@@]3(F)[C@@H](O)C[C@@]21C` the “activity change, negative = cytotoxic” value was -24.1% [at 35.3 µM].

`CN(C)c1ccc(/C=C/c2ccc([N+](=O)[O-])cc2)cc1` gave an activity change, negative = cytotoxic of -7.1% [at 6.97 µM].
